From PubChem BioAssay
Calls of active or inactive are those of the source. Cut-off read from the data, not from the text of the source, unless noted: active = inhibition above about 44%; inactive = the rest.

Biological target: Nuclear receptor subfamily 5 group A member 2 (Homo sapiens) (UniProt O00482)
Test: LRH-1 (NR5A2) inverse agonists, retest, confirmation, cell-based, luminescence (AID 651613; in the data active = inhibition above about 42%;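 note: HEK293T cells co-transfected with LRH-1 and StAR promoter luciferase reporter; 0% = vehicle wells and 100% = parental cells lacking receptor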)
Conditions: cell-based LRH-1 luciferase reporter, inverse agonism; at 3.6 µM; hits give high values

Sequence of Nuclear receptor subfamily 5 group A member 2 (Homo sapiens) (O00482 whole entry, looked up): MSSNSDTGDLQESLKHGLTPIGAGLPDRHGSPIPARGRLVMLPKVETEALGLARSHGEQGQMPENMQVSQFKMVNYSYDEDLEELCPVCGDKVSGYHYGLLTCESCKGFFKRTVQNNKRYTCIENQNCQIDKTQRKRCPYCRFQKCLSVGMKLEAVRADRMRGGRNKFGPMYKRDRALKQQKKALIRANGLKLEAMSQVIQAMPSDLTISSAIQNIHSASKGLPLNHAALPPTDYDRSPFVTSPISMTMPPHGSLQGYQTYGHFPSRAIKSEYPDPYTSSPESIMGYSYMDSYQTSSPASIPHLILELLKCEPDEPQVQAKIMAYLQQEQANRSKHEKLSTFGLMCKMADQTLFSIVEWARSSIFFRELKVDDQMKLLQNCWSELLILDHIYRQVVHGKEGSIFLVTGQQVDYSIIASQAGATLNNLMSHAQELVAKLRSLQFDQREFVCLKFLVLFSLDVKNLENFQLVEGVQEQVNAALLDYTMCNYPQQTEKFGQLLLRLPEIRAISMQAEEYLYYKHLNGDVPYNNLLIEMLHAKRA

| Structure (SMILES) | inhibition |
| --- | --- |
| O=[N+]([O-])c1cccc(-c2nc(-c3cccs3)c(-c3cccs3)[nH]2)c1 | 55% (active) |
| Cc1cc(C)c(S(=O)(=O)/N=C2/C=C(Sc3ncn[nH]3)C(=O)c3ccccc32)cc1C | 77.8% (active) |
| Nc1ccc2oc(-c3cc(Br)ccc3Cl)nc2c1 | 45.4% (active) |
| C1=C(CCNc2ncnc3c2[nH]c2ccccc23)CCCC1 | 36% (inactive) |
| O=C1OC(Nc2cc(Br)cc3cccnc23)c2ccccc21 (stereo not given) | 25.9% (inactive) |
| COc1cccc(/C=N/NC(=O)c2[nH]c(C)c(C(=O)N/N=C/c3cccc(OC)c3O)c2C)c1O | 24.8% (inactive) |
| C(=N\Nc1nc2ccccc2[nH]1)/c1cccc2cccnc12 | 74% (active) |
| COCCn1c(N)c(C(=O)NCC2CCCO2)c2nc3ccccc3nc21 (stereo not given) | 47.2% (active) |
| COc1cccc2c1C(=O)c1c(O)c3c(c(O)c1C2=O)C[C@](O)(C(C)=O)C[C@H]3O[C@@H]1C[C@@H](N)[C@@H](O)[C@@H](C)O1 | 104% (active) |
| COc1ccc2c(c1)[nH]c1c(N3CCN(Cc4ccc5c(c4)OCO5)CC3)ncnc12 | 50.2% (active) |
| CN1CCN(c2ccc(NC(=O)c3ccc(-c4ccc(Br)cc4)o3)cc2)CC1 | 52% (active) |
| O=C1C(SCCO)=C(SCCO)C(=O)c2ccccc21 | 76.3% (active) |
| CCc1ccc(S(=O)(=O)/N=C2\C=C(Nc3ccc(O)cc3)C(=O)c3ccccc32)cc1 | 105% (active) |
| COc1cccc(-c2nc(NC(C)C)c3ccccc3n2)c1O | 46.5% (active) |
| Cc1cccc(-n2c3nc(=O)[nH]c(=O)c-3cc3cc([N+](=O)[O-])ccc32)c1 | 42.1% (active) |
| CCCCn1c(NS(=O)(=O)c2ccccc2)c(S(=O)(=O)c2ccc(C)cc2)c2nc3ccccc3nc21 | 19.7% (inactive) |
| O=[N+]([O-])c1ccc(-c2nc(-c3cccs3)c(-c3cccs3)[nH]2)cc1 | 59.5% (active) |

Biological target: Steroidogenic factor 1 (Homo sapiens) (UniProt Q13285)
Sequence (Q13285 whole entry, looked up): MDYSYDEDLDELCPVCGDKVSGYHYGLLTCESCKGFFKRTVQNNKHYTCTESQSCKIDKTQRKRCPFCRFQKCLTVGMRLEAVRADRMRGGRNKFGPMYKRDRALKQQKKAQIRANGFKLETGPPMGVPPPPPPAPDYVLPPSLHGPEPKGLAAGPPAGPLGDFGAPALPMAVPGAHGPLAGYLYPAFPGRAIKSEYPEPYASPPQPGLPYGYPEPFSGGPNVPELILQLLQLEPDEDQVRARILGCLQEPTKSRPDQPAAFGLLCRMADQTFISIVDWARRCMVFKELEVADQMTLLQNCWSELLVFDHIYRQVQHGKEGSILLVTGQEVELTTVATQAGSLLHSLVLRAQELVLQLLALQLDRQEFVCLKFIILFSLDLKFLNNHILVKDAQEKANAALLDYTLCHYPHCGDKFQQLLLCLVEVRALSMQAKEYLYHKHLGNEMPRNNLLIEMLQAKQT
Test: SF1 (NR5A1) inverse agonists, counter-screen for LRH-1 inverse agonist project, cell-based, luminescence, high throughput (AID 651614);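 note: cells cotransfected with StAR promoter reporter and SF1 expression vector; 0% = vehicle on cells with receptor and 100% = vehicle on cells lacking receptor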
Conditions: cell-based SF1 luciferase reporter, at 3.6 µM, hits give high values

| Structure (SMILES) | inhibition |
| --- | --- |
| O=[N+]([O-])c1cccc(-c2nc(-c3cccs3)c(-c3cccs3)[nH]2)c1 | 42.7% (active) |
| Cc1cc(C)c(S(=O)(=O)/N=C2/C=C(Sc3ncn[nH]3)C(=O)c3ccccc32)cc1C | 72.5% (active) |
| Nc1ccc2oc(-c3cc(Br)ccc3Cl)nc2c1 | 32.9% (inactive) |
| C1=C(CCNc2ncnc3c2[nH]c2ccccc23)CCCC1 | 41.4% (inactive) |
| O=C1OC(Nc2cc(Br)cc3cccnc23)c2ccccc21 (stereo not given) | 31.6% (inactive) |
| COc1cccc(/C=N/NC(=O)c2[nH]c(C)c(C(=O)N/N=C/c3cccc(OC)c3O)c2C)c1O | 17.4% (inactive) |
| C(=N\Nc1nc2ccccc2[nH]1)/c1cccc2cccnc12 | 64.3% (active) |
| COCCn1c(N)c(C(=O)NCC2CCCO2)c2nc3ccccc3nc21 (stereo not given) | 50.4% (active) |
| COc1cccc2c1C(=O)c1c(O)c3c(c(O)c1C2=O)C[C@](O)(C(C)=O)C[C@H]3O[C@@H]1C[C@@H](N)[C@@H](O)[C@@H](C)O1 | 92.5% (active) |
| COc1ccc2c(c1)[nH]c1c(N3CCN(Cc4ccc5c(c4)OCO5)CC3)ncnc12 | 53.7% (active) |
| CN1CCN(c2ccc(NC(=O)c3ccc(-c4ccc(Br)cc4)o3)cc2)CC1 | 50.9% (active) |
| O=C1C(SCCO)=C(SCCO)C(=O)c2ccccc21 | 74.8% (active) |
| CCc1ccc(S(=O)(=O)/N=C2\C=C(Nc3ccc(O)cc3)C(=O)c3ccccc32)cc1 | 96% (active) |
| COc1cccc(-c2nc(NC(C)C)c3ccccc3n2)c1O | 57% (active) |
| Cc1cccc(-n2c3nc(=O)[nH]c(=O)c-3cc3cc([N+](=O)[O-])ccc32)c1 | 47.4% (active) |
| CCCCn1c(NS(=O)(=O)c2ccccc2)c(S(=O)(=O)c2ccc(C)cc2)c2nc3ccccc3nc21 | 24.9% (inactive) |
| O=[N+]([O-])c1ccc(-c2nc(-c3cccs3)c(-c3cccs3)[nH]2)cc1 | 50.8% (active) |

Test system: not listed separately
Test: VP16 transactivation reporter inhibitors, counter-screen for LRH-1 inverse agonist project, cell-based, luminescence, high throughput (AID 651615; in the data active = inhibition above about 33%)
Conditions: Gal4-VP16 luciferase reporter cells, at 3.6 µM, hits give high values

| Structure (SMILES) | inhibition |
| --- | --- |
| O=[N+]([O-])c1cccc(-c2nc(-c3cccs3)c(-c3cccs3)[nH]2)c1 | -12.5% (inactive) |
| Cc1cc(C)c(S(=O)(=O)/N=C2/C=C(Sc3ncn[nH]3)C(=O)c3ccccc32)cc1C | 39.7% (active) |
| Nc1ccc2oc(-c3cc(Br)ccc3Cl)nc2c1 | -44.9% (inactive) |
| C1=C(CCNc2ncnc3c2[nH]c2ccccc23)CCCC1 | 37.5% (active) |
| O=C1OC(Nc2cc(Br)cc3cccnc23)c2ccccc21 (stereo not given) | 13.6% (inactive) |
| COc1cccc(/C=N/NC(=O)c2[nH]c(C)c(C(=O)N/N=C/c3cccc(OC)c3O)c2C)c1O | 25.2% (inactive) |
| C(=N\Nc1nc2ccccc2[nH]1)/c1cccc2cccnc12 | 23.9% (inactive) |
| COCCn1c(N)c(C(=O)NCC2CCCO2)c2nc3ccccc3nc21 (stereo not given) | -14.9% (inactive) |
| COc1cccc2c1C(=O)c1c(O)c3c(c(O)c1C2=O)C[C@](O)(C(C)=O)C[C@H]3O[C@@H]1C[C@@H](N)[C@@H](O)[C@@H](C)O1 | 77.3% (active) |
| CN1CCN(c2ccc(NC(=O)c3ccc(-c4ccc(Br)cc4)o3)cc2)CC1 | 13.1% (inactive) |
| O=C1C(SCCO)=C(SCCO)C(=O)c2ccccc21 | 46.1% (active) |
| CCc1ccc(S(=O)(=O)/N=C2\C=C(Nc3ccc(O)cc3)C(=O)c3ccccc32)cc1 | 94.3% (active) |
| COc1cccc(-c2nc(NC(C)C)c3ccccc3n2)c1O | -1.3% (inactive) |
| Cc1cccc(-n2c3nc(=O)[nH]c(=O)c-3cc3cc([N+](=O)[O-])ccc32)c1 | 27.6% (inactive) |
| CCCCn1c(NS(=O)(=O)c2ccccc2)c(S(=O)(=O)c2ccc(C)cc2)c2nc3ccccc3nc21 | -6.99% (inactive) |
| O=[N+]([O-])c1ccc(-c2nc(-c3cccs3)c(-c3cccs3)[nH]2)cc1 | -8.61% (inactive) |
